# Only a selection was taken, and the strongest signals are over-represented in it overall.
# Columns and labels:
# Assay in all cases: glycan array binding signal (z-score within array); higher = stronger binding
# Conditions in all cases: glycan notation: IUPAC condensed, linker removed
# [1] = target: Glc(a1-4)Glc
# Outline: (§1)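 Glycan array binding is given as a within-array Z-score, which can be read as non-binding when negative. The arrays, 3228 of them, came from the Consortium for Functional Glycomics database and were retained only where the protein sequence was available. Z-scores were averaged across arrays of the same protein sequence at different concentrations or buffers and across linkers.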
# [2] = target: Glc(b1-4)Glc
# Outline: as §1
# [3] = target: GlcA(b1-6)Gal
# Outline: as §1
# [4] = target: GlcA3S(b1-3)Gal(b1-4)GlcNAc(b1-2)Man
# Outline: as §1
# [5] = target: GlcNAc(b1-2)Man(a1-3)[GlcNAc(b1-4)][GlcNAc(b1-2)Man(a1-6)]Man(b1-4)GlcNAc(b1-4)[Fuc(a1-6)]GlcNAc
# Outline: as §1
# [6] = target: GlcNAc(b1-3)Gal(b1-4)GlcNAc(b1-3)Gal(b1-4)GlcNAc
# Outline: as §1
# [7] = target: GlcNAc(b1-3)Gal(b1-4)GlcNAc(b1-3)Gal(b1-4)GlcNAc(b1-2)Man(a1-3)[GlcNAc(b1-3)Gal(b1-4)GlcNAc(b1-3)Gal(b1-4)GlcNAc(b1-2)Man(a1-6)]Man(b1-4)GlcNAc(b1-4)[Fuc(a1-6)]GlcNAc
# Outline: as §1
# [8] = target: GlcNAc(b1-3)Gal(b1-4)GlcNAc(b1-3)Gal(b1-4)GlcNAc(b1-3)Gal(b1-4)GlcNAc(b1-2)Man(a1-3)[GlcNAc(b1-3)Gal(b1-4)GlcNAc(b1-3)Gal(b1-4)GlcNAc(b1-3)Gal(b1-4)GlcNAc(b1-2)Man(a1-6)]Man(b1-4)GlcNAc(b1-4)GlcNAc
# Outline: as §1
# [9] = target: GlcNAc(b1-3)Gal(b1-4)GlcNAc(b1-3)Gal(b1-4)GlcNAc(b1-3)Gal(b1-4)GlcNAc(b1-3)Gal(b1-4)GlcNAc(b1-2)Man(a1-3)[GlcNAc(b1-3)Gal(b1-4)GlcNAc(b1-3)Gal(b1-4)GlcNAc(b1-3)Gal(b1-4)GlcNAc(b1-3)Gal(b1-4)GlcNAc(b1-2)Man(a1-6)]Man(b1-4)GlcNAc(b1-4)GlcNAc
# Outline: as §1
# [10] = target: GlcNAc(b1-4)GlcNAc(b1-4)GlcNAc(b1-4)GlcNAc(b1-4)GlcNAc
# Outline: as §1
# [11] = target: Man(a1-6)Man
# Outline: as §1
# [12] = target: Neu5Ac(a2-3)Gal(b1-3)GlcNAc
# Outline: as §1
# [13] = target: Neu5Ac(a2-3)Gal(b1-4)GlcNAc(b1-2)Man
# Outline: as §1
# [14] = target: Neu5Ac(a2-3)Gal(b1-4)GlcNAc(b1-3)Gal(b1-4)GlcNAc(b1-2)Man(a1-3)[Neu5Ac(a2-3)Gal(b1-4)GlcNAc(b1-3)Gal(b1-4)GlcNAc(b1-2)Man(a1-6)]Man(b1-4)GlcNAc(b1-4)GlcNAc
# Outline: as §1
# [15] = target: Neu5Ac(a2-3)Gal(b1-4)GlcNAc(b1-3)Gal(b1-4)GlcNAc(b1-3)[Neu5Ac(a2-3)Gal(b1-4)GlcNAc(b1-3)Gal(b1-4)GlcNAc(b1-6)]GalNAc
# Outline: as §1
# [16] = target: Neu5Ac(a2-3)Gal(b1-4)[Fuc(a1-3)]GlcNAc(b1-2)Man
# Outline: as §1
# [17] = target: Neu5Ac(a2-3)Gal(b1-4)[Fuc(a1-3)]GlcNAc(b1-6)[Neu5Ac(a2-3)Gal(b1-3)]GalNAc
# Outline: as §1
# [18] = target: Neu5Ac(a2-3)Gal6S(b1-4)GlcNAc
# Outline: as §1
# [19] = target: Neu5Ac(a2-3)GalNAc
# Outline: as §1
# [20] = target: Neu5Ac(a2-3)[Neu5Ac(a2-6)]GalNAc
# Outline: as §1
# [21] = target: Neu5Ac(a2-6)Gal(b1-4)GlcNAc(b1-2)Man
# Outline: as §1
# [22] = target: Neu5Ac(a2-6)Gal(b1-4)GlcNAc(b1-2)Man(a1-3)[Gal(b1-4)GlcNAc(b1-2)Man(a1-6)]Man(b1-4)GlcNAc(b1-4)GlcNAc
# Outline: as §1
# [23] = target: Neu5Ac(a2-6)Gal(b1-4)GlcNAc(b1-3)Gal(b1-4)[Fuc(a1-3)]GlcNAc(b1-3)Gal(b1-4)[Fuc(a1-3)]GlcNAc
# Outline: as §1
# [24] = target: Neu5Ac(a2-6)GalNAc(b1-4)GlcNAc6S
# Outline: as §1
# [25] = target: Neu5Ac(a2-8)Neu5Ac(a2-8)Neu5Ac(a2-8)Neu5Ac(a2-3)[GalNAc(b1-4)]Gal(b1-4)Glc
# Outline: as §1
# [26] = target: Neu5Gc(a2-3)Gal(b1-3)GlcNAc
# Outline: as §1
# [27] = target: Neu5Gc(a2-3)Gal(b1-4)GlcNAc
# Outline: as §1
# [28] = target: Neu5Gc(a2-3)Gal(b1-4)GlcNAc(b1-3)Gal(b1-4)GlcNAc(b1-2)Man(a1-3)[Neu5Gc(a2-3)Gal(b1-4)GlcNAc(b1-3)Gal(b1-4)GlcNAc(b1-2)Man(a1-6)]Man(b1-4)GlcNAc(b1-4)GlcNAc
# Outline: as §1
binder,measurement,setting,value
Nc3LysM-2 (protein) AHVLQARQSVSCDFATAANTGDTCASFAAAWGITEAAFAKLNPGVSCPGNLIAGSEYCVIGTVSTGAPTTTKAATTSTTPPTTTTTTKATTLSTSTTSVSPTGPSPQMPSITSTCNKFYQVQSGDGCWSIEQAQGVSASDFMAWNKAVDAQCDNLWLGYYVCVGVKGGSSPPPTTTTKPASSSAPTPQMPNTVSNCKKFHKVVSGDGCWAIEQAAGISASDFAKWNPYVDAACDNLWLGYYVCIGV,glycan array binding signal (z-score),[1],-0.04
same,glycan array binding signal (z-score),[2],-1.11
same,glycan array binding signal (z-score),[3],2.36
same,glycan array binding signal (z-score),[4],0.714
same,glycan array binding signal (z-score),[5],-0.543
same,glycan array binding signal (z-score),[6],0.247
same,glycan array binding signal (z-score),[7],3.4
same,glycan array binding signal (z-score),[8],-0.959
same,glycan array binding signal (z-score),[9],-0.307
same,glycan array binding signal (z-score),[10],3.61
same,glycan array binding signal (z-score),[11],0.852
same,glycan array binding signal (z-score),[12],0.767
same,glycan array binding signal (z-score),[13],0.06
same,glycan array binding signal (z-score),[14],4.26
same,glycan array binding signal (z-score),[15],-0.674
same,glycan array binding signal (z-score),[16],-0.075
same,glycan array binding signal (z-score),[17],2.08
same,glycan array binding signal (z-score),[18],-0.155
same,glycan array binding signal (z-score),[19],-1.24
same,glycan array binding signal (z-score),[20],0.668
same,glycan array binding signal (z-score),[21],0.422
same,glycan array binding signal (z-score),[22],-0.256
same,glycan array binding signal (z-score),[23],0.118
same,glycan array binding signal (z-score),[24],-2.04
same,glycan array binding signal (z-score),[25],0.938
same,glycan array binding signal (z-score),[26],0.959
same,glycan array binding signal (z-score),[27],-0.122
same,glycan array binding signal (z-score),[28],-0.459
